Reference: the supplement of paper PMC10849652
About 8,800 targets were measured; listed, in parts, are those with a hit and a random draw of the rest. About 0.5% of all pairs of compound and target were hits. Values without a mark were called inactive.

Columns and labels:
Experiment in all cases: log2 fold change, soluble protein after heating vs DMSO (PISA); higher = thermal stabilisation; K562 lysate, 10 uM; active = over 0.2 and 3.5 SD of the protein, either way, in both replicates (recomputed)
ibrutinib = compound: C=CC(=O)N1CCC[C@@H](n2nc(-c3ccc(Oc4ccccc4)cc3)c3c(N)ncnc32)C1 [ibrutinib]
Method in brief: (§1)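 The values are log-two fold changes in thermal stability compared with solvent controls and come from duplicates. They were obtained by TMTpro 16plex LC-MS/MS, with channel sums equalised, on the supernatant after 21,000xg for 90 min. That supernatant came from crude K562 extract at 1 mg/mL protein treated with 10 μM compound for 30 min, heated for 3 min across 48°C-58°C, pooled and brought to 0.5% NP-40 at 4°C.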

[1] = compound: CC(=O)c1cnc2ccc(-c3cc(Cl)c(O)c(Cl)c3)nc2c1N[C@H]1CC[C@H](CN(C)C)CC1
Method in brief: as §1

ralimetinib = compound: CC(C)(C)Cn1c(N)nc2ccc(-c3[nH]c(C(C)(C)C)nc3-c3ccc(F)cc3)nc21 [ralimetinib]
Method in brief: as §1

[2] = compound: CC(C)(O)CC(=O)NCCn1ccc2ncnc(Nc3ccc(Oc4cccc(C(F)(F)F)c4)c(Cl)c3)c21
Method in brief: as §1

[3] = compound: CC(C)C1=C2N=C(C=C(N2N=C1)NCC3=CC=CC=C3)NCCCCCCN
Method in brief: as §1

[4] = compound: CC1=C(C(CC(=O)N1)C2=CC=C(C=C2)C(F)(F)F)C(=O)NC3=C(C=C4C(=C3)C=NN4)F
Method in brief: as §1

[5] = compound: CC1=C(C2=C(C=C1)C(=O)C3=CC=CC=C3N2CCCN)C
Method in brief: as §1

[6] = compound: CC1=C(C=C(C=C1)NC(=O)C2=CC(=CC=C2)C(C)(C)C#N)NC3=CC4=C(C=C3)N=CN(C4=O)C
Method in brief: as §1

[7] = compound: CC1=C(C=C(C=C1)NC(=O)C2=CC(=CC=C2)N(C)C)NC(=O)C3=CC=C(C=C3)O
Method in brief: as §1

[8] = compound: CC1=CC=C(C=C1)SC2=C3C=C(SC3=CN=C2)C(=O)N
Method in brief: as §1

vemurafenib = compound: CCCS(=O)(=O)Nc1ccc(F)c(C(=O)c2c[nH]c3ncc(-c4ccc(Cl)cc4)cc23)c1F [vemurafenib]
Method in brief: as §1

[9] = compound: CCCS(=O)(=O)Nc1ccc(F)c(C(=O)c2c[nH]c3ncc(Cl)cc23)c1F
Method in brief: as §1

barasertib = compound: CCN(CCCOc1ccc2c(Nc3cc(CC(=O)Nc4cccc(F)c4)[nH]n3)ncnc2c1)CCOP(=O)(O)O [barasertib]
Method in brief: as §1

[10] = compound: CC[C@@H]1C(=O)N(C)c2cnc(Nc3ccc(C(=O)NC4CCN(C)CC4)cc3OC)nc2N1C1CCCC1
Method in brief: as §1

volasertib = compound: CC[C@@H]1C(=O)N(C)c2cnc(Nc3ccc(C(=O)N[C@H]4CC[C@H](N5CCN(CC6CC6)CC5)CC4)cc3OC)nc2N1C(C)C [volasertib]
Method in brief: as §1

[11] = compound: CCn1c(C(=O)N(C2CC2)C2CC2)cc2c3c(ncn3C)c(Nc3cc(C)n(C)n3)nc21
Method in brief: as §1

[12] = compound: CCn1cc(-c2ccnc3[nH]c(-c4cccc(CN(C)C)c4)cc23)c(-c2ccc(NC(=O)N(C)C)cc2)n1
Method in brief: as §1

[13] = compound: CN1CCC(CNc2ccc3ncc(-c4cccc(OC(F)(F)F)c4)n3n2)CC1
Method in brief: as §1

saracatinib = compound: CN1CCN(CCOc2cc(OC3CCOCC3)c3c(Nc4c(Cl)ccc5c4OCO5)ncnc3c2)CC1 [saracatinib]
Method in brief: as §1

sotrastaurin = compound: CN1CCN(c2nc(C3=C(c4c[nH]c5ccccc45)C(=O)NC3=O)c3ccccc3n2)CC1 [sotrastaurin]
Method in brief: as §1

UniProt Q99541, sequence (Q99541 whole entry, looked up): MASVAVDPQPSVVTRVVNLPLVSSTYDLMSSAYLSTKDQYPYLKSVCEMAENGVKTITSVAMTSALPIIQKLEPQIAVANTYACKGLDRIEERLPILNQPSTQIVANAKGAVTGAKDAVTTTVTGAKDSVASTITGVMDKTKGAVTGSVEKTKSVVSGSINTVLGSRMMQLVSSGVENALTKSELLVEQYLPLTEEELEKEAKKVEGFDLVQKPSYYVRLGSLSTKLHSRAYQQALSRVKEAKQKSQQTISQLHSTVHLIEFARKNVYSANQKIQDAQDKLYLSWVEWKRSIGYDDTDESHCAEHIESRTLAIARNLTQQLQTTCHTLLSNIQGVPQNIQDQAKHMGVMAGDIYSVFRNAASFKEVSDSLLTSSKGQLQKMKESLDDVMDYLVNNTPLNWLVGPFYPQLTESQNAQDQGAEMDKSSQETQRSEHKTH
UniProt Q6P996, sequence (Q6P996 whole entry, looked up): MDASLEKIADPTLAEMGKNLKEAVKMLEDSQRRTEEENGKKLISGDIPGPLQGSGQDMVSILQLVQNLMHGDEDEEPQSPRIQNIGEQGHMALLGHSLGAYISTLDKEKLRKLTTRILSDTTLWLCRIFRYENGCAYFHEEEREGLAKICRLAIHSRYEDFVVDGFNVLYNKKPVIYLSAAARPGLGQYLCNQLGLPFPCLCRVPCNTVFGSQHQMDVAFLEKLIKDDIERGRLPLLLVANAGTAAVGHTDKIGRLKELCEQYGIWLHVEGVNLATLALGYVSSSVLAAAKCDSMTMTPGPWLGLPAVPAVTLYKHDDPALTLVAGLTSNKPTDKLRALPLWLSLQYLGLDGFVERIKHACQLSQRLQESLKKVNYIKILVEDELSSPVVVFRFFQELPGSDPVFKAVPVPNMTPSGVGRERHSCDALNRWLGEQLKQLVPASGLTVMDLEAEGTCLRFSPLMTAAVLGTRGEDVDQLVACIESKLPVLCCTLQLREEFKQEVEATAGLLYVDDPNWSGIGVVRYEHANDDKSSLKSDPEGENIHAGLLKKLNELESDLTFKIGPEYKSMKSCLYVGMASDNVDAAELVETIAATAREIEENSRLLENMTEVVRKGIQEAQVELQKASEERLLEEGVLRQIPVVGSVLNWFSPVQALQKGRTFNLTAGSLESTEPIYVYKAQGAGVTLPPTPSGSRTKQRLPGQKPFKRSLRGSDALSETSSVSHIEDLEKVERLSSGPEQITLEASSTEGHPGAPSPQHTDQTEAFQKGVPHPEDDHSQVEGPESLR
UniProt P28340, sequence (P28340 whole entry, looked up): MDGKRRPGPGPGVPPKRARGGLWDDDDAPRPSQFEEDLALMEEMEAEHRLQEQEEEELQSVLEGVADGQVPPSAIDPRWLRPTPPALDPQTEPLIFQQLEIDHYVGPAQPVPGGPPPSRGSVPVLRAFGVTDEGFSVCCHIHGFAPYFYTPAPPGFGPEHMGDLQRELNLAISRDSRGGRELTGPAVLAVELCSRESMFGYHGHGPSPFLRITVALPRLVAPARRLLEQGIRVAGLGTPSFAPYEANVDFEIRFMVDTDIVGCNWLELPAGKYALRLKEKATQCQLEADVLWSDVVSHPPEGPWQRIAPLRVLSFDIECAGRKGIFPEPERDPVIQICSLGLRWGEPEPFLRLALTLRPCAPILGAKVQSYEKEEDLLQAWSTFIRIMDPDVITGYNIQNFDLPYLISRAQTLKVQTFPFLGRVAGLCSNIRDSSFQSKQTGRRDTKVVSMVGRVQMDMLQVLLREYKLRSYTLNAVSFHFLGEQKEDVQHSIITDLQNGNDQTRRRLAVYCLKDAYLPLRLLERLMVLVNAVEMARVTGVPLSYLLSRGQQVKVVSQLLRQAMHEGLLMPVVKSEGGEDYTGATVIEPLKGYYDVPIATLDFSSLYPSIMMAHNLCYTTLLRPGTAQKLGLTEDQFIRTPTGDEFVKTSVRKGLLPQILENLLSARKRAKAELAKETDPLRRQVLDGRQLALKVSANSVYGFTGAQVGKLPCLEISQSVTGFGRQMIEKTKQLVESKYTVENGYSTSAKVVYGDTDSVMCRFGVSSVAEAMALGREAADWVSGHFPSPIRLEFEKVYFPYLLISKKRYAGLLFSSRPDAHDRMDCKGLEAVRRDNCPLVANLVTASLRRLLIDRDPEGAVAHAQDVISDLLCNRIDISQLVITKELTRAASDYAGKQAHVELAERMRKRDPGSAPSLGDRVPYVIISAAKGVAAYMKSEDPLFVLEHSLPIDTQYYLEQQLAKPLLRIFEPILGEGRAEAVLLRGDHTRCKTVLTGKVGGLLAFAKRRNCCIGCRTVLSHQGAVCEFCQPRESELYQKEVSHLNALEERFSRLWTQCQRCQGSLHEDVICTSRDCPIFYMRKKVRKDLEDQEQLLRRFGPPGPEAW
UniProt Q9HBH1, sequence (Q9HBH1 whole entry, looked up): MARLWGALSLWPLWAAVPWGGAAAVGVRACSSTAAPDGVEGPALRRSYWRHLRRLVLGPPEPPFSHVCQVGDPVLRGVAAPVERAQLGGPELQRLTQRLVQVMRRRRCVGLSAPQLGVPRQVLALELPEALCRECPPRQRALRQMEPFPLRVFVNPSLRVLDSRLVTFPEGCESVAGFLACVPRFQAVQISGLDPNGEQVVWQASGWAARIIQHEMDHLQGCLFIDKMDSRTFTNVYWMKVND
UniProt P29350, sequence (P29350 whole entry, looked up): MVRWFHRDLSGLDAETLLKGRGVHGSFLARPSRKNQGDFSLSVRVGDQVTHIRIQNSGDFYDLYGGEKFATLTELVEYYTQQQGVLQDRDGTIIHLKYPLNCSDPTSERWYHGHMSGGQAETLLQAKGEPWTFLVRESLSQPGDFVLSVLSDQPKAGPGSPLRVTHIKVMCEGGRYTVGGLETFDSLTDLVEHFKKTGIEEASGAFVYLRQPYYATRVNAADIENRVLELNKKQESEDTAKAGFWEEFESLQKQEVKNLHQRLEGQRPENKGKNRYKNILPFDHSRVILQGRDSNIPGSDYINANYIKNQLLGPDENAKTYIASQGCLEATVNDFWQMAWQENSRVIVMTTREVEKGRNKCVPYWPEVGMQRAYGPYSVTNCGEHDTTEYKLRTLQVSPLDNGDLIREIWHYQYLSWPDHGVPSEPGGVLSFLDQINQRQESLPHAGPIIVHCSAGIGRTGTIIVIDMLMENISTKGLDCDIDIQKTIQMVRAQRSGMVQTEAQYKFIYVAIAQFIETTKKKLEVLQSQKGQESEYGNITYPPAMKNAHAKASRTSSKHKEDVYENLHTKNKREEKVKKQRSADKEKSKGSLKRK
UniProt Q13442, sequence (Q13442 whole entry, looked up): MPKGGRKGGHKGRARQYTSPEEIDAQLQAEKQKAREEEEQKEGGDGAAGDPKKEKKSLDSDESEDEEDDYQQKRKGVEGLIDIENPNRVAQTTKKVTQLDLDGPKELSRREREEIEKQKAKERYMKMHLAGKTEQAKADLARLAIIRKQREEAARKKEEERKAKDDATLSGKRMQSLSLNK
UniProt P49643, sequence (P49643 whole entry, looked up): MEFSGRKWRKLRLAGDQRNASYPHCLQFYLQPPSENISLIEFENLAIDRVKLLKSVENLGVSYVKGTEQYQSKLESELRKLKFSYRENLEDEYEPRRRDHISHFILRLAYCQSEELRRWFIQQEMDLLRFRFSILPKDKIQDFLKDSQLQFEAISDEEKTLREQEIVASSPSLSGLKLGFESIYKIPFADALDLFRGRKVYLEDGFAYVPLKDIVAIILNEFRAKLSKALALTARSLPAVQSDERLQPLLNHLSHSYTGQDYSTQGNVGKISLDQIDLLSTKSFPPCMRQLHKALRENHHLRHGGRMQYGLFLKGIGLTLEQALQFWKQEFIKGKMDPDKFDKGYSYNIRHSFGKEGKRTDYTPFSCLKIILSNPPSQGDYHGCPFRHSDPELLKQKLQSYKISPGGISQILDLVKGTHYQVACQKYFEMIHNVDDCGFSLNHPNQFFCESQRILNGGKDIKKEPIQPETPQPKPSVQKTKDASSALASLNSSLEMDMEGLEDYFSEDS
UniProt Q8N4L2, sequence (Q8N4L2 whole entry, looked up): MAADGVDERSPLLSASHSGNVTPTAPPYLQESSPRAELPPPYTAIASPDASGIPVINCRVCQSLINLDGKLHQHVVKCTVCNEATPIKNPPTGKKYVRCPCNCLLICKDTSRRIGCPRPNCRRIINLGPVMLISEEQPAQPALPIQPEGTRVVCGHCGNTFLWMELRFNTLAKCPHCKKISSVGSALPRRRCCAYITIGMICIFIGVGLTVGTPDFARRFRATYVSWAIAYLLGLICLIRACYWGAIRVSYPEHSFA
UniProt O00264, sequence (O00264 whole entry, looked up): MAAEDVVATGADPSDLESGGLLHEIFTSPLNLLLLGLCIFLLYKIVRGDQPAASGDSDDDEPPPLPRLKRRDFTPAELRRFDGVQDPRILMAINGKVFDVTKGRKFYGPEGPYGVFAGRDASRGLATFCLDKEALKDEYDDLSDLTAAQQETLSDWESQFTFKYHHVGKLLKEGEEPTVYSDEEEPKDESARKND
UniProt Q9Y6I8, sequence (Q9Y6I8 whole entry, looked up): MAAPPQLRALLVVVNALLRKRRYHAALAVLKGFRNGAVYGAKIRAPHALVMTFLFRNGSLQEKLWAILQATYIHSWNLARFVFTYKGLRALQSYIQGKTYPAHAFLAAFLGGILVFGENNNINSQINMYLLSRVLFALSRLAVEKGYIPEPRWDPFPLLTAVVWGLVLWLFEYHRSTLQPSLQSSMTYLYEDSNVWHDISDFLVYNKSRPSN
UniProt Q03393, sequence (Q03393 whole entry, looked up): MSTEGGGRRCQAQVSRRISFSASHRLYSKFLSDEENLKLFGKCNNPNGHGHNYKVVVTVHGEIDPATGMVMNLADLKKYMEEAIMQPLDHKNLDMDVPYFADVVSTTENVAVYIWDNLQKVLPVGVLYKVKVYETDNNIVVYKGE
UniProt Q9Y244, sequence (Q9Y244 whole entry, looked up): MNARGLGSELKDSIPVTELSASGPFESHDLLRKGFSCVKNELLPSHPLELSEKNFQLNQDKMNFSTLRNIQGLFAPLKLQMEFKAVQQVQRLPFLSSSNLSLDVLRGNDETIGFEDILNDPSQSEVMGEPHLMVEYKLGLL

Target	log2 fold change (ibrutinib)	log2 fold change [1]	log2 fold change (ralimetinib)	log2 fold change [2]	log2 fold change [3]	log2 fold change [4]	log2 fold change [5]	log2 fold change [6]	log2 fold change [7]	log2 fold change [8]	log2 fold change (vemurafenib)	log2 fold change [9]	log2 fold change (barasertib)	log2 fold change [10]	log2 fold change (volasertib)	log2 fold change [11]	log2 fold change [12]	log2 fold change [13]	log2 fold change (saracatinib)	log2 fold change (sotrastaurin)
PDAP1 (UniProt Q13442)	-0.042	-0.012	-0.002	-0.065	0.011	-0.046	0.043	-0.015	-0.02	-0.008	-0.026	-0.01	-0.064	0.069	0.04	-0.043	-0.267 (active)	0.159	-0.002	-0.02
PGRMC1 (UniProt O00264)	0.057	0.013	0.008	-0.01	-0.035	0.004	0.022	-0.066	-0.007	-0.005	-0.009	-0.043	0.019	0.015	0.008	0.021	-0.045	0.071	-0.017	-0.003
PUM1 isoform 3 (UniProt Q14671)	-0.034	0.009	0.003	-0.031	-0.035	0.032	0.044	-0.435 (active)	0.049	0.014	-0.07	0.013	0.068	0.031	-0.063	0.03	0.045	-0.084	0.039	0.016
POLD1 (UniProt P28340)	-0.003	0.014	0.035	0.018	0	0.005	-0.012	0.005	0.02	-0.032	0.01	0.053	-0.011	-0.021	-0.005	0.035	0.028	-0.043	0.01	0.015
PRIM2 (UniProt P49643)	0.067	-0.05	0.041	-0.025	-0.001	0.015	-0.043	0.028	0.054	0.009	0.025	0.04	-0.005	-0.034	-0.048	0.019	-0.027	-0.046	-0.03	0.02
PXMP4 (UniProt Q9Y6I8)	-0.022	0	0.012	-0.076	-0.18	-0.008	0.066	0.234	-0.007	0.023	0.343	0.114	0.04	-0.035	-0.039	0.064	-0.246	0.006	0.036	0.025
PTPN6 isoform 4 (UniProt P29350)	0.051	-0.077	0.045	-0.026	0.019	0	-0.081	-0.031	0.011	0.054	0.02	-0.089	0.081	-0.487 (active)	0.014	0.026	-0.038	-0.024	-0.046	0.006
POMP (UniProt Q9Y244)	-0.025	-0.043	-0.001	-0.033	-0.013	0.016	-0.09	0.048	0.027	-0.001	-0.022	0.001	-0.034	0.039	-0.007	-0.028	0.065	-0.061	0.056	-0.064
PIK3R2 (UniProt O00459)	-0.041	0.242	0.11	0.029	-0.028	0.008	0.01	0	0.07	0.019	-0.032	0	-0.002	0.128	-0.003	0.071	-0.018	0.289	-0.014	0.091
PDXDC1 (UniProt Q6P996)	-0.006	0.051	0.071	-0.017	0.001	0.014	-0.024	-0.019	0.024	0.022	-0.005	-0.02	0.008	0.03	-0.059	-0.004	-0.031	-0.067	-0.005	0.015
PLIN2 (UniProt Q99541)	0.015	0.031	-0.014	-0.022	-0.001	0.069	-0.007	0.016	0.025	0	0.014	-0.01	0.073	0.033	0.003	0.048	0.033	-0.181	0.019	0.007
PRMT5 (UniProt O14744)	0.004	-0.002	-0.015	0.004	-0.004	-0.015	-0.008	0.001	-0.01	0.022	0.006	-0.008	-0.007	0.02	-0.007	-0.009	-0.067	0.017	-0.032	0.015
PIP4P2 (UniProt Q8N4L2)	0.034	0.138	-0.025	-0.023	-0.08	-0.015	-0.061	0.013	0.008	-0.096	0.038	0.031	0.311	0.039	0.01	-0.016	0.022	0.03	0.038	-0.16
PDF (UniProt Q9HBH1)	0.054	0.016	-0.014	0.066	0.001	0.01	0.07	0.048	-0.018	0.059	-0.012	0.03	0.028	-0.118	-0.004	0.01	-0.014	-0.181	0.032	-0.02
PTS (UniProt Q03393)	0.213	0.015	0.021	-0.027	-0.041	-0.117	-0.102	0.034	-0.013	-0.017	0.33 (active)	0.044	0.051	0.054	0.014	0.02	-0.045	0.01	0.104	0.057
PI4KA (UniProt P42356)	0.012	0.119	0.011	-0.073	-0.045	0	-0.039	0.032	0.04	-0.002	0.005	0.014	0	0.007	-0.064	0.019	-0.069	0.164	0.016	0.056
